# Measured values as given in PubChem BioAssay AID2685 (National Center for Advancing Translational Sciences (NCATS), 2010).
# “And” between values parts separate entries of the source, which are not always exact repeats. Equal values may be shown once. Screen size: about 320,000 compounds; about 2,100 (0.66%) were called active. Inconclusive results (about 53%) are left out. Calls follow the shape of the dose curve; as a rule, active = well fitted inhibition curve with a large enough effect in the signal ratio, with a control signal flat (not every such curve was filed as active); inconclusive = small, poorly fitted or top-dose-only effect, or effect the other way, or a change in a side signal; inactive = flat fitted curve, though single readings scatter; the % refers to the signal ratio. Shown is part of a subset that was picked to be rich in actives.
# Experiment: qHTS Assay for Lipid Storage Modulators in Drosophila S3 Cells;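 as to cell number change: cells counted by Cell Tracker Red CMTPX staining in the red channel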; as to lipid storage change, negative = inhibition: % is scaled to controls: 0 for no effect and ±100 for the full control effect
# Settings: BODIPY lipid droplet fluorescence, 18-24 h, cells fed with added oleic acid; cell number change: measured here: cell count max response; series mostly up to 46.1 µM
# From the text: NIH Molecular Libraries Probe Production Centers Network [MLPCN] NIH Chemical Genomics Center [NCGC] MLPCN Grant: 1 R03 MH085686-01 Assay Submitter (PI): Beller, Mathias; Max-Planck-Institut fur Biophysikalische Chemie NCGC Assay Overview: Storing lipids as a reservoir for energy or the anabolism of elementary metabolites is a common feature of probably all cells and is conserved from bacteria to humans. The universal cellular lipid storage organelle is the so-called lipid storage droplet (LD). Although ubiquitous, LDs share a simple structure composed of a hydrophobic core that harbors the storage lipids, which is shielded by a droplet-specific phospholipid monolayer to which proteins are attached. The current model of LD biogenesis involves an incorporation of the lipid core into the membrane leaflets of the endoplasmic reticulum (ER) followed by a subsequent budding-like maturation of a LD, which ultimately pinches off. Once released, LD volume can increase by localized lipogenesis or fusion of existing droplet. Storage lipids are re-mobilized enzymatically by lipase activity. Lipase regulation in the adipocyte is heavily studied and involves multiple components including catecholamine signaling, the LD-associated proteins Perilipin and comparative gene identification (CGI-58) and at least two lipases named hormone sensitive lipase (HSL) and adipocyte triglyceride lipase (ATGL). LD regulation outside of the adipocyte is poorly understood and only few components are known. However, there is an urgent need to learn more about ectopic fat depots as mislocalized storage of lipids, for example in the liver or muscle, is an eminent health problem associated with insulin resistance or the metabolic syndrome. We developed a laser-scanning cytometer assay to enable 1,536-well screening and combined the results of the small molecules screen with an RNAi database based on lipid storage.
# Triacsin C (Sigma-Aldrich T-4540), an inhibitor of long-chain fatty acyl CoA synthetase that blocks synthesis of triglycerides, was used as a positive control for lipid under-storage. A total of 23 nL of compound solution of different concentrations were transferred to the assay plates using a Kalypsys pin tool equipped with a 1,536-pin array containing 10-nL slotted pins (FP1S10, 0.457-mm diameter, 50.8 mm long; V&P Scientific). One microliter of oleic acid (400 uM) was added, and the plate was lidded with stainless steel rubber gasket lined lids containing pinholes. […] Fluorescence was detected by excitation of the fluorophores with a 488-nm laser on an Acumen Explorer (TTP Lab Tech). The total intensity in channel 2 (500-530 nm) reflected lipid droplet accumulation. Cells were detected using channel 3 (575-640 nm) with 5-um width and 100-um depth filters. The ratio of the number of objects in PMT channel 2 over the number of objects in PMT channel 3 was also calculated. Percent activity was computed relative to an internal control (100% inhibited lipid droplet deposition due to the presence of 20 uM Triacsin C), which was added to 32 wells/plate.
# Potency is read from the fitted curve at half-maximal effect.
SMILES,Potency,cell number change [%],"lipid storage change, negative = inhibition"
O=C(Nc1cccc(F)c1)NC1CCCCCCC1,14.6 µM (active),14.2,
COc1nn(CC(=O)N2N=C(C)CC2(O)C(F)F)cc1[N+](=O)[O-] (configuration not stated),inactive,5.87,
COC(=O)C1=C(C)N(C2CCCC2)C(=O)C1(NC(C)=O)C(F)(F)F (configuration not stated),inactive,,
O=C(c1ccco1)N1CCN(C(=O)C2CC2)CC1,inactive,3.46,
COc1cc(NC(=O)c2cccnc2)c(OC)cc1NC(=O)c1ccc(Br)cc1,inactive,15.3,
CCC(C)[C@@H](N)C(=O)N/N=C/c1cccc2nccnc12 (some centres not stated),inactive,-7.62,
O=C(Cc1ccccc1)NCc1n[nH]c(=S)n1-c1ccc(Br)cc1,inactive,12.1,
Cc1c(OCC(=O)NCC2CCC(C(=O)O)CC2)ccc2c(-c3ccccc3)cc(=O)oc12 (configuration not stated),inactive,0.647,
O=C(O)c1cccc(Nc2c([N+](=O)[O-])c(=O)oc3ccccc23)c1,inactive,3.37,
COc1ccc(CN2CC(=O)N(c3ccc(C)cc3C)C2=S)cc1OC,inactive,8.06,
COc1cc(/C=C2\SC(N3CCc4ccccc4C3)=NC2=O)cc(OC)c1OC,inactive,4.12,
COc1ccc(OC)c(S(=O)(=O)N2CCC(C(=O)N3CCOCC3)CC2)c1,inactive,23.2,
CCN(CC)c1ccc(/C=C(\C#N)C(N)=S)cc1,inactive,-2.75,
Cc1ccc(C2C(C(=O)c3cc4ccccc4o3)=C(O)C(=O)N2CCN2CCOCC2)cc1 (configuration not stated),inactive,-0.236,
COc1ccc(CC(=O)NNC(=O)c2ccco2)cc1OC,inactive,-12.7,
CC(=O)Nc1ccccc1/C=C/c1ccc2c(C)cc(C)c(O)c2n1,inactive,8.64,
CCOC(=O)C1=CN(c2cccc(F)c2)C=C(C(=O)OCC)C1c1cc(OC)c(O)c([N+](=O)[O-])c1,inactive,,
O=C(Cn1c(=O)c2cccn2c2ccccc21)NCCc1ccc(Cl)cc1,inactive,23.3,
CCCc1cc(=O)oc2c(C)c(OCC(=O)NCCCN3CCOCC3)ccc12,inactive,7.37,
Cc1nc(C)c(C(=O)OCC(=O)Nc2cccc(C)c2C)s1,16.4 µM (active),-21.3,
C=CCSc1nnc(NC(=O)C2CC(=O)N(Cc3ccc(C)cc3)C2)s1 (configuration not stated),inactive,-7.78,
O=C1C(=O)N(CCN2CCOCC2)C(c2ccccn2)/C1=C(/O)c1ccc(Cl)cc1 (configuration not stated),inactive,8.56,
S=C1NCCOCCOCCOCCOCCN1,13 µM (active),20.5,

SMILES,Potency,cell number change [%],"lipid storage change, negative = inhibition"
CC(=O)N1c2ccc(S(=O)(=O)N(C)CC(=O)NC3CCCCC3C)cc2CC1C (configuration not stated),inactive,,
N#C/C(=C\c1c[nH]c2ccccc12)c1nnc2n1CCCCC2,inactive,6.3,
COc1ccc(CN2CCCC(C(=O)N3CCCCC3)C2)c(OC)c1 (configuration not stated),18.4 µM (active),-9.62,
Cc1cc(NC(=O)c2cc([N+](=O)[O-])cc([N+](=O)[O-])c2)no1,inactive,2.37,
N=c1c(C(=O)NCc2ccco2)cc2c(=O)n3ccccc3nc2n1Cc1ccccc1,inactive,-4.14,
COc1cccc(NC(=O)CN(C)C(=O)c2ccc(S(=O)(=O)Nc3ccccc3C)cc2)c1,inactive,-4.07,
Cc1occc1C(=O)N1CCN(c2ccc(Cl)c(Cl)c2)CC1,inactive,,
COCc1cc(C)nc(SCC[N+](C)(C)CC(=O)c2ccc(Br)cc2)c1C#N,inactive,,
c1csc(Cc2nc3ccccc3[nH]2)c1,inactive,,
COc1ccc(C(=O)NC(C)C2CC3CCC2C3)c(OC)c1 (configuration not stated),inactive,14.1,
COCCCNC(=O)CS(=O)Cc1nc(-c2ccccc2C)oc1C (configuration not stated),inactive,-1.92,
COc1ccccc1NC(=O)C1=C(C)Nc2nnnn2C1c1cc(Br)ccc1OC (configuration not stated),inactive,1.78,
CC(C)c1ccc(/C=C2\SC(=S)N(CCC(=O)N3CCCCC3CCO)C2=O)cc1 (configuration not stated),inactive,-22.4,
COc1ccc(NC2CCCN(C(=O)CSc3ccccn3)C2)cc1OC (configuration not stated),inactive,-4.53,
O=C1Nc2ccc(Br)cc2C1(O)Cc1ccncc1 (configuration not stated),inactive,16.8,
CCCn1c(SCC(=O)Nc2nnc(C)s2)nnc1-c1ccoc1C,inactive,-14,
COc1ccc(C(C)N2CC34C=CC(O3)C(C(=O)OCC(C)C)C4C2=O)cc1 (configuration not stated),inactive,-0.854,
Cc1c(C(=O)NCCCN2CCCC2=O)oc2ccc(S(=O)(=O)N3CCOCC3)cc12,inactive,-0.135,
Cc1ccc(S(=O)(=O)Oc2ccc(/C=C3/C(=N)N4C(=NC3=O)SN=C4S(C)(=O)=O)cc2)cc1,inactive,-5.51,
COc1ccc(CCNC(=O)c2cc(-c3ccccc3O)n[nH]2)cc1OC,inactive,4.36,
O=C(Cc1ccccc1)NNC1CC(=O)N(c2ccccc2)C1=O (configuration not stated),inactive,0.451,
CSc1cccc(NC(=O)CCCn2c(=O)c3cccn3c3cccnc32)c1,18.4 µM (active),-18.8,
CCn1c(SCC(=O)Nc2nccs2)nnc1-c1ccc(C)cc1,inactive,-13.5,

SMILES,Potency,cell number change [%],"lipid storage change, negative = inhibition"
COc1cccc(/C=C2\SC(=S)N(CCCC(=O)N3CCCCC3CCO)C2=O)c1 (configuration not stated),inactive,,
O=[N+]([O-])c1ccc(Oc2ccc(OCc3ccccc3)cc2)nc1,inactive,-9.11,
O=C(Nc1ccccc1O)c1nc(Cl)ccc1Cl,inactive,9.99,
CC1Sc2ccc(S(=O)(=O)CCC(=O)NC3CCCCC3C)cc2NC1=O (configuration not stated),inactive,7.41,
O=c1[nH]c2ccccc2nc1/C=C(\O)C(F)F,inactive,13.5,
CCc1nnc(SCC(=O)Nc2nccs2)n1CC,inactive,1.52,
CCOC(=O)c1sc(NC(=O)CSc2n[nH]c(-c3ccccc3)n2)c(C#N)c1C,inactive,,
O=C(CCCC(=O)c1ccccc1)NCCc1ccccc1F,inactive,22,
Cc1ccc(NC(=O)COC(=O)CCc2ccc(S(=O)(=O)N3CCOCC3)cc2)c(C)c1,inactive,16.8,
Cc1cc(C)cc(NC(=O)c2ccc([N+](=O)[O-])o2)c1,inactive,-11.8,
O=[N+]([O-])c1ccc(N2CCN(S(=O)(=O)Cc3ccccc3)CC2)cc1N1CCOCC1,inactive,,
CCC1Sc2ccc(S(=O)(=O)CCC(=O)Nc3ccc(OC(F)(F)F)cc3)cc2NC1=O (configuration not stated),inactive,2.14,
CC(NC(=O)CN(c1ccc(F)cc1)S(C)(=O)=O)c1ccccc1 (configuration not stated),4.11 µM (active),-10.2,
O=C(Cc1c(Sc2ccccc2)c2ccccc2n1Cc1ccccc1)NCCO,13 µM (active),,
CCc1cc(=O)oc2cc(OCC(=O)NCCCN3CCCC3=O)c(Cl)cc12,16.4 µM (active),11.6,
COc1ccc(N(CC(=O)NCc2ccccc2OC)S(=O)(=O)c2c(C)nn(C)c2C)cc1,,,22.2% [at 9.22 µM] (inactive)
O=C(O)c1ccc(N=Nc2c(O)[nH]c3ccc(Br)cc23)cc1,inactive,13.1,
CCN(CC)C(=O)c1cccc(NC(=O)CC23CC4CC(CC(C4)C2)C3)c1,0.231 µM (active),17.9,
CC1CN(c2nc3ccccc3nc2SCC(=O)Nc2ccc(F)cc2)CC(C)O1 (configuration not stated),20.6 µM (active),22.5,
CCOc1ccccc1CN1CCNC(=O)C1CC(=O)NCCCn1cccn1 (configuration not stated),inactive,-11.6,
COc1ccc(/C=C2\SC(=S)N(CC(=O)NC3CCS(=O)(=O)C3)C2=O)cc1 (configuration not stated),inactive,5.36,
NS(=O)(=O)c1cc(Cl)c(NC(=O)COC(=O)c2ccccn2)c(Cl)c1,inactive,16.5,
COc1ccc(Cl)cc1NC(=O)Nc1ccccc1C(N)=O,inactive,14.7,

SMILES,Potency,cell number change [%],"lipid storage change, negative = inhibition"
CC(=O)Nc1ccc2c(c1)nc(CCN1CCN(c3ccccn3)CC1)n2C,inactive,-2.13,
O=C(NCc1cccnc1)c1ccc(Cl)c(S(=O)(=O)N2CCOCC2)c1,inactive,-4.25,
O=C(/C=C/c1ccccc1)NC(NC(=S)Nc1cc(Cl)ccc1Cl)C(Cl)(Cl)Cl (configuration not stated),16.4 µM (active),-23.7,
Cc1ccc(-n2ncc3c(=O)n(-c4ccc(C)c(C)c4)c(C)nc32)cc1,inactive,-21,
Cc1cc(F)c(F)c(C(=O)N2CCC(C)CC2)c1Cl,inactive,0.433,
CCN1CCN(C(c2cccnc2)c2c(NC(=O)c3ccco3)sc(C)c2C)CC1 (configuration not stated),8.2 µM (active),-4.13,
COCC(=O)Nc1ccc(C(C)C)cc1,inactive,24.3,
O=C(Nc1ccccc1-c1nc2ccccc2[nH]c1=O)c1cccs1,9.2 µM (active),7.26,
C[C@H](NC(=O)C1(c2ccccc2)CCN(C(=O)[C@H]2CSCN2C(=O)OC(C)(C)C)CC1)C(=O)O,-15.3% and -9.67%,,
COc1ccc(N2C(=O)/C(=C/c3ccc([N+](=O)[O-])cc3)N=C2C)c(OC)c1,inactive,-0.57,
CCOC(=O)CC(/C(C)=N\O)c1ccccc1 (configuration not stated),inactive,-0.923,
COc1ccc(N2C(=O)Cc3ccccc3C2=O)cc1,inactive,10.9,
CC(C)CC(=O)Nc1cccc(-c2nc3ncccc3o2)c1,inactive,-6.34,
Cc1cc(C)c(S(=O)(=O)N2CCN(C(=O)N(C)C)CC2)c(C)c1,inactive,-11,
CN1CCN(S(=O)(=O)c2cccc(C(=O)Nc3cc(C(F)(F)F)ccc3N3CCCC3)c2)CC1,inactive,1.88,
CCOC(=O)CSc1nc2ccccc2c(=O)n1CC1CCCO1 (configuration not stated),inactive,0.196,
Cc1cnc2cc([N+](=O)[O-])ccc2n1,inactive,9.36,
COC(=O)CON1C(=O)c2ccccc2C1=O,25.9 µM (active),-16.7,
Cc1ccc(-n2nc(C)c(C(=O)N3CCN(C(=O)c4ccco4)CC3)c2-n2cccc2)cc1,16.4 µM (active),-18.3,
OCCC1CN(Cc2cnc(-c3ccccc3)s2)CCN1Cc1ccccc1 (configuration not stated),inactive,-2.24,
O=C(O)c1ccccc1-c1ccccc1C(=O)Nc1cccc(-c2nc3ccccc3o2)c1,inactive,14.5,
Cc1ccc(S(=O)(=O)N2CCOC2CNC(=O)C(=O)NCCc2c[nH]c3ccccc23)cc1 (configuration not stated),,24.7,6.05% [at 9.22 µM] (inactive)
CC(C)Cc1nnc(NC(=O)C2=COCCO2)s1,inactive,-9.23,
